Shown is part of a subset that was picked to be rich in hits.
Tgondii IFNg – blocks Toxoplasma gondii growth in the presence of IFN-gamma; Toxoplasma gondii growth in IFN-gamma-treated host cells; hits give low values; activity change, negative = inhibition, % (no concentration beside the values); hit rate 3.8% among 69,000; in the data active = activity change below about -70%, passing the limit was not always enough;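 note: host cells are HeLa cells infected with Toxoplasma gondii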
* = called active by the depositor; i = inactive; ! = not active in a repeat.

SMILES | Tgondii IFNg
CCC(CC)N(CC)C(=O)c1ccc(=O)[nH]n1 | -4
CCNC(=O)[C@H]1CC[C@@](C)(C(=O)NCCCN2CCOCC2)C1(C)C | -27
COCCCNC(=O)Cn1nnc(-c2ccc(NC(=O)c3cccnc3)cc2)n1 | -6
C[C@@H]1CCCCO[C@@H](CN(C)C(=O)C2CCCCC2)[C@@H](C)CN([C@@H](C)CO)C(=O)c2cc(NS(=O)(=O)c3ccccc3)ccc2O1 | 88
Cc1ccc(NC(=O)CSC2CCS(=O)(=O)C2)cc1Cl (configuration not stated) | 29
Cc1ccccc1CN[C@@H]1COC[C@H]1c1ccc(F)cc1 | -57
COc1cc2oc3cc(OC)c(OC)c(CC=C(C)C)c3c(=O)c2c(O)c1CC=C(C)C | 8
Cc1ccc(SCc2ccccc2C(=O)Nc2cc(Cl)ccc2O)cc1 | -75*
CCOc1ccccc1-c1nc(CN(c2ccc(C)cc2)S(=O)(=O)c2cccs2)c(C)o1 | -53
CCC1=C[C@@H]2CN(C1)Cc1c([nH]c3ccccc13)[C@@](C(=O)OC)(c1cc3c(cc1OC)N(C)[C@H]1[C@@](O)(C(=O)OC)[C@H](OC(C)=O)[C@]4(CC)C=CCN5CC[C@]31[C@@H]54)C2 | -74*
CN(Cc1ccccn1)C1C=CC2(CC1)CCN(C(N)=O)CC2 (configuration not stated) | -57
COc1c(F)cccc1C(=O)N1CCC(CO)(CCOc2ccccc2)CC1 | -3
COc1ccccc1-c1ccc2c(c1)[C@H]1[C@H](CCN1C(=O)C1CCC1)[C@@H](CO)N2 | -76*
N#Cc1cnn(-c2ncnc3c2cnn3-c2ccccc2)c1N | -93*
COc1c(C)cccc1CN1CCC(c2nnc3n2CCN(C(C)=O)CC3)CC1 | 10
CCN(CC)CC(=O)N1CCOC(c2ncncc2-c2ccnc(N)c2)C1 (configuration not stated) | 5
Cc1ccc2[nH]c(=O)c(Cc3ccccc3)c(O)c2c1 | 10
COc1ccc(NC(=O)N2CCC(Cc3cccc(C(N)=O)c3)C2)c(C)c1 (configuration not stated) | 0
CN(C)C(=O)N1C[C@H](OCCCn2cccn2)[C@@H]2OCCC[C@@H]21 | 4
COc1ccc(S(=O)(=O)Nc2ccc3c(c2)C(=O)N([C@@H](C)CO)C[C@@H](C)[C@@H](CN(C)Cc2ccc(C(F)(F)F)cc2)OCCCC[C@H](C)O3)cc1 | -120*
CCc1ccc(CNC(=O)c2nnn(Cc3nc(-c4cccc(C)c4)oc3C)c2C)cc1 | -80*
Cc1ccc(C2c3[nH]c4ccccc4c3CCN2C(=O)c2cccc(Cl)c2)cc1 (configuration not stated) | -89*
CCOc1ccccc1C(=O)N1CCC2(CC1)Nc1ccc(Cl)cc1-n1cccc12 | -104*
O=C(C[C@@H]1C=C[C@H](NC(=O)c2ccncc2)[C@@H](CO)O1)NCC1CC1 | -34
Cc1nc(-n2cnnc2)ccc1-c1cccc(Cl)c1Cl | -84*
SMILES | Tgondii IFNg
CC(C)c1ccc2c(c1)CCC1C(C)(CNC(=O)NC(C)(C)C)CCCC21C (configuration not stated) | -104*
CC(C)(C)NC[C@H](O)COc1ccccc1C1CCCC1 | 16
O=C(Nc1cccc(Cn2cncn2)c1)c1cc(-c2ccccn2)nc2ccccc12 | -29
Cc1cnc(C(=O)N2C3CCC(C3)[C@H]2c2nc(-c3ccccc3)no2)cn1 (some centres not stated) | -57
CCNC(=O)CN1C(=O)CCc2cc(S(=O)(=O)N3CCC(C)CC3)ccc21 | 7
CCCCc1ccc(C(=O)CCN(C)C)cc1 | -41
O=C(Cc1cccnc1)NCCCN1CCCc2ccccc21 | 2
Cc1oc(-c2ccc(NC(=O)c3ccc(Cl)cc3)cc2)nc1Cn1cccn1 | -85*
CO[C@@H]1CN(C)C(=O)c2cc(NC(=O)c3cnccn3)ccc2OC[C@H](C)NC[C@@H]1C | -35
CCN1CCC[C@@H]1Cn1ccnc1-c1ccc(OC)c(OC)c1 | -1
CC(NC(=O)Cc1cc(F)cc(F)c1)C(=O)NC(C(=O)OC(C)(C)C)c1ccccc1 (configuration not stated) | 18
COc1c(O)cc2oc3cc(O)c(CC=C(C)C)c(O)c3c(=O)c2c1CC=C(C)C | -71*
CC(Cc1ccccn1)NC(=O)C1COc2cc(C(C)(C)C)ccc2O1 (configuration not stated) | 2
COc1ccc(-c2ccc(=O)[nH]n2)cc1 | -115*
COc1ccccc1N1CCN(C(=O)c2cc3cccnc3n(Cc3ccccc3)c2=O)CC1 | 28
O=C(Cn1nc(-c2ccccc2)c2ccccc2c1=O)N1CC[C@H](O)[C@@H](O)C1 | 3
CC(C)C(=O)Nc1cccnc1-c1cccc2c1CCNC2 | -2
Cn1c(-c2ccccc2)cnc1NC(=O)c1cccn(CC(=O)N2CCCC2)c1=O | 19
Cc1ccc(NC(=O)N2CCC[C@@]3(C(=O)NCC4CC4)CN(c4ncccn4)C[C@H]3C2)cc1 | -26
CN(Cc1ccccc1N1CCOCC1)C(=O)C1OCCc2ccccc21 (configuration not stated) | -30
O=C(NCCc1csc(-c2ccccc2)n1)[C@H]1CCCN1C(=O)Cc1ccc(Cl)cc1 | 24
CCCS(=O)(=O)N1C[C@H]2C[C@@H](Cc3nc(C)no3)O[C@H]2C1 | 2
COc1ccc(-c2nccn2CC(C)O)cc1CN1CCCC1 (configuration not stated) | -5
COc1ccc(OC)c(S(=O)(=O)Oc2ccccn2)c1 | 30
O=C(Nc1ccc2c(c1)OCCO2)c1ccc2nsnc2c1 | i
SMILES | Tgondii IFNg
CN1C2CCN(C(=O)c3ccc[nH]3)CC2C[C@H]1CN1CCCC1 (some centres not stated) | 2
Cc1ccc(SCCNS(C)(=O)=O)cc1 | 3
Cc1cccc(CO[C@@H]2CC[C@@H]3[C@@H]2OCCN3c2ncccn2)n1 | 50
CC(C)CCCC1CN(C(=O)c2cnc3c(c2)nnn3C)CCO1 (configuration not stated) | 4
CC(=O)N1CCO[C@H]2CN(S(=O)(=O)c3ccc(C)cc3)CC[C@@H]2C1 | 5
Cc1nc(OCC(=O)Nc2ccc(F)c(Cl)c2)c2ccccc2n1 | -10
COCCN1C(=O)CCC12CCCN(Cc1nccn1C)C2 (configuration not stated) | 3
CO[C@H]1CN(C)C(=O)c2ccc(NS(=O)(=O)c3c(C)noc3C)cc2OC[C@H](C)NC[C@H]1C | 95
CC(C)OC(=O)OCOP(=O)(CO[C@H](C)Cn1cnc2c(N)ncnc21)OCOC(=O)OC(C)C | -78*
CCN(Cc1ccc(C(=O)Nc2ccccc2C)cc1)Cc1noc(C)n1 | -4
Cc1cnn(Cc2nc(-c3ccc(NC(=O)COc4ccccc4)cc3)oc2C)c1 | -38
Cc1onc(-c2ccccc2Cl)c1C(=O)Nc1sc2c(c1C#N)CCC2 | 42
Cc1nn(-c2ccccc2)nc1CNS(=O)(=O)c1cccc2ccccc12 | 36
Cc1ccc(C(=O)O)cc1NC(=O)c1cccs1 | -3
CCC(=O)NCc1ccccc1-c1ccc2c(c1)OCCO2 | 11
Cc1cccc(-n2cc(-c3ccnc(NC(C)Cc4ccncc4)n3)cn2)c1 (configuration not stated) | -51
O=c1cc(-c2ccc(O)cc2)oc2ccc(O)cc12 | -87*
CN1CCC2(CN(c3ncccn3)CC23CCN(Cc2ccccn2)CC3)C1=O (configuration not stated) | 5
CCCCN(CCCC)CCCNC(=O)C1=C(C)C(=O)OC12CCN(CC)CC2 | 127
CCOC(=O)c1cnc(Nc2nc3ccccc3s2)nc1CSc1nccc(C)n1 | 50
COc1cc2c(cc1OC)C(c1ccccc1)=NCC2 | -28
CC(C)CNC(=O)c1cc2c(s1)CCN2Cc1cccnc1 | -15
CC1CCN(C(=O)c2nc(-c3cccc(F)c3)n3c2CCCCC3)CC1 | -59
